A structure can be active in one record and inactive in another. Activity calls are given as the source filed them. Rule for the calls: active = hit-call score of the fitted dose curve at least 0.9, where 1 is the maximum; inactive = score below 0.9.
How the values were obtained:
Details in all cases: mRNA level, 48 h; actives raise or lower the signal
CYP4A11 (gene 1579) = assay: LTEA_HepaRG_CYP4A11: Life Technologies and Expression Analysis (LTEA) Assay for CYP4A11 using HepaRG (AID 2283486)
How it was run: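 Differentiated HepaRG cells, 48 h after plating, exposed in duplicate for 48 h to 8 half-log concentrations up to 100 uM in 0.5% DMSO in serum-free induction medium. CYP4A11 mRNA measured by TaqMan qRT-PCR, normalized to ACTB, GAPDH and POLR2A.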

[1] = read-out: Cytochrome P450 3A4 (Homo sapiens) (UniProt P08684); assay: LTEA_HepaRG_CYP3A4: Life Technologies and Expression Analysis (LTEA) Assay for CYP3A4 using HepaRG (AID 2283487)
How it was run: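 Differentiated HepaRG cells, plated 48 h, then dosed 48 h in serum-free induction medium with 0.5% DMSO, 8 half-log concentrations up to 100 uM, duplicate. CYP3A4 mRNA by qRT-PCR, normalized to ACTB/GAPDH/POLR2A; bidirectional fit versus DMSO.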

[2] = read-out: DNA damage-inducible transcript 3 (DDIT3), DDIT3 (gene 1649); assay: LTEA_HepaRG_DDIT3: Life Technologies and Expression Analysis (LTEA) Assay for DNA damage-inducible transcript 3 (DDIT3) using HepaRG (AID 2283488)
How it was run: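 Eight-point concentration-response (100 uM highest, half-log dilutions) in HepaRG, 48 h, duplicate wells. Endpoint: qRT-PCR mRNA, normalized (ACTB, GAPDH, POLR2A), bidirectional fitting with DMSO as baseline.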

[3] = read-out: Pro-epidermal growth factor (Homo sapiens) (UniProt P01133); assay: LTEA_HepaRG_EGF: Life Technologies and Expression Analysis (LTEA) Assay for Epidermal growth factor (EGF) using HepaRG (AID 2283489)
How it was run: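 HepaRG cells (~100,000/well, 48 h pre-culture) exposed in duplicate for 48 h in serum-free induction medium to 8 half-log concentrations up to 100 uM in 0.5% DMSO. EGF mRNA by qRT-PCR, normalized to ACTB/GAPDH/POLR2A; bidirectional fit versus DMSO.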

[4] = read-out: Early growth response protein 1 (EGR1) transcription factor, EGR1 (gene 1958); assay: LTEA_HepaRG_EGR1: Life Technologies and Expression Analysis (LTEA) Assay for Early growth response protein 1 (EGR1) transcription factor using HepaRG (AID 2283490)
How it was run: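 EGR1 expression change in human HepaRG after 48 h chemical exposure, assessed by housekeeping-normalized qRT-PCR; concentration-response up to 100 uM, fitted in both directions against DMSO controls.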

[5] = read-out: Ezrin (EZR), EZR (gene 7430); assay: LTEA_HepaRG_EZR: Life Technologies and Expression Analysis (LTEA) Assay for Ezrin (EZR) using HepaRG (AID 2283491)
How it was run: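 EZR transcript levels came from Fluidigm qRT-PCR and were normalized to three housekeeping genes after 48 h chemical exposure of HepaRG cells. Dosing used an 8-point half-log series with a 100 uM top concentration in 0.5% DMSO, tested in duplicate; both directions were fitted versus vehicle.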

[6] = read-out: Cytochrome P450 3A7 (Homo sapiens) (UniProt P24462); assay: LTEA_HepaRG_CYP3A7: Life Technologies and Expression Analysis (LTEA) Assay for CYP3A7 using HepaRG (AID 2283492)
How it was run: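 Differentiated HepaRG cells in serum-free induction medium exposed 48 h in duplicate to 8-point half-log series from 100 uM top in 0.5% DMSO. CYP3A7 mRNA by qRT-PCR, normalized to ACTB/GAPDH/POLR2A, bidirectional fit versus DMSO.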

CYP3A5 (gene 1577) = assay: LTEA_HepaRG_CYP3A5: Life Technologies and Expression Analysis (LTEA) Assay for CYP3A5 using HepaRG (AID 2283493)
How it was run: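 Readout was CYP3A5 mRNA by qRT-PCR. HepaRG cultures were exposed for 48 h in serum-free induction medium to chemicals at up to 100 uM, and responses were fitted in both directions relative to DMSO vehicle.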

[7] = read-out: Fatty Acid-Binding Protein 1 (FABP1), FABP1 (gene 2168); assay: LTEA_HepaRG_FABP1: Life Technologies and Expression Analysis (LTEA) Assay for Fatty Acid-Binding Protein 1 (FABP1) using HepaRG (AID 2283494)
How it was run: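 Values reflect bidirectional concentration-response fitting of FABP1 mRNA change against 0.5% DMSO controls. Human HepaRG cultures received eight half-log doses (top 100 uM) for 48 h; expression quantified by TaqMan qRT-PCR with housekeeping-gene normalization.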

[8] = read-out: Cytochrome P450 4A22 (Homo sapiens) (UniProt Q5TCH4); assay: LTEA_HepaRG_CYP4A22: Life Technologies and Expression Analysis (LTEA) Assay for Cytochrome P450 4A22 (CYP4A22) using HepaRG (AID 2283495)
How it was run: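 Differentiated HepaRG cells in serum-free induction medium exposed 48 h in duplicate to eight half-log concentrations up to 100 uM in 0.5% DMSO. CYP4A22 mRNA quantified by TaqMan qRT-PCR, normalized to ACTB, GAPDH and POLR2A; bidirectional fit versus DMSO.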

[9] = read-out: Cytochrome P450 7A1 (Homo sapiens) (UniProt P22680); assay: LTEA_HepaRG_CYP7A1: Life Technologies and Expression Analysis (LTEA) Assay for Cytochrome P450 7A1 (CYP7A1) using HepaRG (AID 2283496)
How it was run: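 Using 0.5% DMSO as vehicle and baseline, chemicals were tested in duplicate over an 8-point range from 100 uM on HepaRG cells for 48 h; qRT-PCR signals were normalised to ACTB, GAPDH and POLR2A.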

[10] = read-out: Glutathione S-Transferase (GSTA2), GSTA2 (gene 2939); assay: LTEA_HepaRG_GSTA2: Life Technologies and Expression Analysis (LTEA) Assay for Glutathione S-Transferase (GSTA2) using HepaRG (AID 2283497)
How it was run: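 Oxidative-stress marker GSTA2 is quantified by TaqMan qRT-PCR in HepaRG cultures treated 48 h across an eight-point range to 100 uM. Expression is normalized to endogenous controls and compared with 0.5% DMSO vehicle.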

[11] = read-out: Glutamate-cysteine ligase catalytic (GCLC), GCLC (gene 2729); assay: LTEA_HepaRG_GCLC: Life Technologies and Expression Analysis (LTEA) Assay for Glutamate-cysteine ligase catalytic (GCLC) using HepaRG (AID 2283498)
How it was run: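 Oxidative-stress marker GCLC is measured as mRNA change in human HepaRG liver cells after 48 h chemical treatment in 0.5% DMSO, eight concentrations from 100 uM. Activity is fitted bidirectionally against vehicle.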

[12] = read-out: growth arrest and DNA damage 45 (GADD45G), GADD45G (gene 10912); assay: LTEA_HepaRG_GADD45G: Life Technologies and Expression Analysis (LTEA) Assay for growth arrest and DNA damage 45 (GADD45G) using HepaRG (AID 2283499)
How it was run: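 Differentiated human HepaRG cells, 48 h post-plating, exposed 48 h in serum-free induction medium to 8 half-log concentrations (top 100 uM, 0.5% DMSO) in duplicate. GADD45G mRNA measured by Fluidigm TaqMan qRT-PCR, normalized to ACTB, GAPDH, POLR2A; bidirectional fit versus DMSO.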

[13] = read-out: Glutamate-cysteine ligase regulatory (GCLM), GCLM (gene 2730); assay: LTEA_HepaRG_GCLM: Life Technologies and Expression Analysis (LTEA) Assay for Glutamate-cysteine ligase regulatory (GCLM) using HepaRG (AID 2283500)
How it was run: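 In this multiplexed HepaRG gene-expression assay, GCLM mRNA change after 48 h treatment (8 concentrations, max 100 uM) was scored against DMSO by bidirectional curve fitting.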

[14] = read-out: Glutathione S-transferase M3 (GSTM3), GSTM3 (gene 2947); assay: LTEA_HepaRG_GSTM3: Life Technologies and Expression Analysis (LTEA) Assay for Glutathione S-transferase M3 (GSTM3) using HepaRG (AID 2283501)
How it was run: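 Differentiated human HepaRG cells were exposed in duplicate for 48 h in serum-free induction medium, 8 points from 100 uM top in half-log steps, 0.5% DMSO. GSTM3 mRNA was measured by TaqMan qRT-PCR, normalized to ACTB, GAPDH and POLR2A; bidirectional fit versus DMSO.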

[15] = read-out: Heat shock 70 kDa protein 1 (HSPA1A), gene 3303; assay: LTEA_HepaRG_HSPA1A: Life Technologies and Expression Analysis (LTEA) Assay for Heat shock 70 kDa protein 1 (HSPA1A) using HepaRG (AID 2283502)
How it was run: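 An oxidative-stress marker readout: HepaRG cells treated 48 h in duplicate with an eight-point series (highest 100 uM) had HSPA1A mRNA quantified by TaqMan qRT-PCR. Activity was fitted in both directions using 0.5% DMSO as baseline.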

[16] = read-out: Hypoxia-inducible factor 1-alpha (Homo sapiens) (UniProt Q16665); assay: LTEA_HepaRG_HIF1A: Life Technologies and Expression Analysis (LTEA) Assay for Hypoxia-inducible factor 1 (HIF1A) Trancription factor using HepaRG (AID 2283503);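 note: HIF1A transcript by TaqMan qRT-PCR normalized to ACTB GAPDH and POLR2A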
How it was run: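 Gain- or loss-of-signal HIF1A mRNA changes are fitted against a DMSO baseline. HepaRG cultures receive eight concentrations, highest 100 uM, for 48 h in serum-free induction medium with 0.5% DMSO.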

[17] = read-out: 3-Hydroxy-3-Methylglutaryl-CoA Synthase 2 (HMGCS2), HMGCS2 (gene 3158); assay: LTEA_HepaRG_HMGCS2: Life Technologies and Expression Analysis (LTEA) Assay for 3-Hydroxy-3-Methylglutaryl-CoA Synthase 2 (HMGCS2) using HepaRG (AID 2283504)
How it was run: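 Human HepaRG cells in serum-free induction medium were exposed in duplicate for 48 h to 8-point half-log series from 100 uM top in 0.5% DMSO. HMGCS2 mRNA measured by TaqMan qRT-PCR, normalised to ACTB, GAPDH, POLR2A; bidirectional fit versus DMSO.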

Measured: AC50

Chain of Cytochrome P450 3A7 (Homo sapiens) (P24462 whole entry, looked up): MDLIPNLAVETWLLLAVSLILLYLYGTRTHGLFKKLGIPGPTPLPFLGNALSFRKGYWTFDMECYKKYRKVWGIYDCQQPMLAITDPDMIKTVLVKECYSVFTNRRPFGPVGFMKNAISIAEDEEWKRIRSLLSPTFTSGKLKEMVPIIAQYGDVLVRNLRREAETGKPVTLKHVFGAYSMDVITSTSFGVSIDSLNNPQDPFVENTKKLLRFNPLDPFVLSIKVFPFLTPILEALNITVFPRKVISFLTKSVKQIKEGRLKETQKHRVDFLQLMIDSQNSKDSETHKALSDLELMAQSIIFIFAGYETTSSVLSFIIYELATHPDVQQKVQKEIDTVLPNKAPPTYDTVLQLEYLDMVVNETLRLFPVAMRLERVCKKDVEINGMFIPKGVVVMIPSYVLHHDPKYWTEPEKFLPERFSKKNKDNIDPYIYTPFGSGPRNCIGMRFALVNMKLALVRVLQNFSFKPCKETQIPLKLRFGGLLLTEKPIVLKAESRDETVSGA
Chain of Hypoxia-inducible factor 1-alpha (Homo sapiens) (Q16665 whole entry, looked up): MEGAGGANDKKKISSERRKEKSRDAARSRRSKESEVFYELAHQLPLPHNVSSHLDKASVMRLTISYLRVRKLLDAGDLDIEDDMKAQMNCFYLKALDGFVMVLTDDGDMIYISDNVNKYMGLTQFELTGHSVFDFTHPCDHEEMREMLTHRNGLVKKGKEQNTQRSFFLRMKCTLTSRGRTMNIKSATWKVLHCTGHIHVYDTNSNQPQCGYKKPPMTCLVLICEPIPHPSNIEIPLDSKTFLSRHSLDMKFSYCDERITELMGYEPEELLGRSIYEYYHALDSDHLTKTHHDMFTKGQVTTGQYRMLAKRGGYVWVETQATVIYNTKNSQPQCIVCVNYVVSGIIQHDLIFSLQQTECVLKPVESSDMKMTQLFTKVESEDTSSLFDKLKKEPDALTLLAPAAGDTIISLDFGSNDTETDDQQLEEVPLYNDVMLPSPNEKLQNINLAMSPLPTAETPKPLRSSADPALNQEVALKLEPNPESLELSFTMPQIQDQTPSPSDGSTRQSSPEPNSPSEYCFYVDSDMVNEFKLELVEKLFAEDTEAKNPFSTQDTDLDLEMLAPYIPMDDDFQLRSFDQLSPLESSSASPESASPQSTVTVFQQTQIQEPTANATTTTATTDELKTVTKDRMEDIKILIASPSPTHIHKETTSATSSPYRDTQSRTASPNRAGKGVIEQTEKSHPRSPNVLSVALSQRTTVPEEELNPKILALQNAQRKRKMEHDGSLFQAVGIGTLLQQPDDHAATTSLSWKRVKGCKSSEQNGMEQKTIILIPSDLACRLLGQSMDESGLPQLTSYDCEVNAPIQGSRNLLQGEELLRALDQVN
Chain of Cytochrome P450 3A4 (Homo sapiens) (P08684 whole entry, looked up): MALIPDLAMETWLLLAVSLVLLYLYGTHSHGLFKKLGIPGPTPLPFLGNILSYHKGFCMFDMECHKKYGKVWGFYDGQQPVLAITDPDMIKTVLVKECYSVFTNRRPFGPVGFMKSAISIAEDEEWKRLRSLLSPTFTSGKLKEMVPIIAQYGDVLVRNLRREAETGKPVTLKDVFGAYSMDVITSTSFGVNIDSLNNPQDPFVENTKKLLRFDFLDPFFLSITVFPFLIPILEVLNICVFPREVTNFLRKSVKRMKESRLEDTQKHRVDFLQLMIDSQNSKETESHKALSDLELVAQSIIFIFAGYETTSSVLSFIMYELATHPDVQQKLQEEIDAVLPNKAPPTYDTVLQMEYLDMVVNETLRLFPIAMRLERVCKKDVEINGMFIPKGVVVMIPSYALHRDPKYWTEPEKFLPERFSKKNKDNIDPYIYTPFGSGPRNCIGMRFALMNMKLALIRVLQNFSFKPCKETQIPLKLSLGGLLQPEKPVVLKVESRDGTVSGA

Oc1ccc(C(c2ccc(O)cc2)C(Cl)(Cl)Cl)cc1
inactive: [3] | [8] | [9] | [13] | [14]
active: CYP4A11 (gene 1579) 93.2 µM | [1] 78.7 µM | [2] 80.3 µM | [4] 77.7 µM | [5] 80.9 µM | [6] 79.8 µM | CYP3A5 (gene 1577) 70.7 µM | [7] 94.3 µM | [10] 78.2 µM | [11] 77.2 µM | [12] 78.9 µM | [15] 94.5 µM | [16] 79.5 µM | [17] 92.8 µM

CCC(C)OC(=O)N1CCCCC1CCO (stereo not given)
active: [1] 50 µM
inactive: all other assays above

CCN(Cc1c(F)cccc1Cl)c1c([N+](=O)[O-])cc(C(F)(F)F)cc1[N+](=O)[O-]
inactive: [2] | [4] | [5] | [6] | CYP3A5 (gene 1577) | [8] | [12] | [14] | [16]
active: CYP4A11 (gene 1579) 36.3 µM | [1] 8.01 µM | [3] 14 µM | [7] 38.7 µM | [9] 50 µM | [10] 11.7 µM | [11] 50 µM | [13] 50 µM | [15] 50 µM | [17] 50 µM

CC(C)CCCCCCc1ccc(O)cc1
active: [1] 50 µM
inactive: all other assays above

CCNc1nc(N)nc(Cl)n1
active: [1] 3.18 µM | [6] 9.92 µM
inactive: all other assays above

O=C(O)c1ccccc1
inactive: all assays above

CC(C)(c1ccc(O)cc1)c1ccc(O)cc1
active: [7] 50 µM | [15] 0.0172 µM
inactive: CYP4A11 (gene 1579) | [1] | [2] | [3] | [4] | [5] | [6] | CYP3A5 (gene 1577) | [7] | [8] | [9] | [10] | [11] | [12] | [13] | [14] | [15] | [16] | [17]

O=C(c1ccccc1)C1CCCCC1
inactive: all assays above

CCOC(=O)C(C)Oc1ccc(Oc2nc3ccc(Cl)cc3o2)cc1 (stereo not given)
active: [9] 19.9 µM | [10] 38.3 µM
inactive: all other assays above

CCCCC(CC)CN1C(=O)C2C3C=CC(C3)C2C1=O (stereo not given)
active: CYP4A11 (gene 1579) 36.1 µM | [1] 91 µM | [2] 72.7 µM | [6] 85.7 µM | [7] 72.5 µM | [8] 62.5 µM | [9] 73.6 µM | [10] 79.5 µM | [12] 50 µM | [13] 50 µM | [17] 86.3 µM
inactive: [3] | [4] | [5] | CYP3A5 (gene 1577) | [11] | [14] | [15] | [16]

COC(=O)c1ccccc1C(=O)O
inactive: all assays above

CCCCOC(=O)[C@@H](C)Oc1ccc(Oc2ccc(C(F)(F)F)cn2)cc1
active: [9] 34.2 µM
inactive: all other assays above
